Experimental data reported in ChEMBL document CHEMBL4296182, “CO-ADD screening of NIH NCI Diversity Set V”.

What follows are compounds tested on Acinetobacter baumannii (assay: Antibacterial activity against Acinetobacter baumannii ATCC 19606 (CO-ADD:GN_034); MIC in CAMBH media using NBS plates, by Resazurin F(560/590)). Settings: Concentration 20 uM, ASSAY_TEST Inhibition of Bacterial Growth, detection method Resazurin, Fluorescence (ex560/em590), MEDIA CAMHB, plate type 384well, CORNING #3640, time 18 hr.
Type: functional

Row | Compound | Inhibition
1 | Cc1cc(O)c(C(C)C)cc1NC(=O)Nc1cccc2ccccc12 | -15.42%
2 | O=S(=O)(Oc1ccc(Cl)cc1)c1cccc2cccnc12 | -12.19%
3 | CN(NC(=O)C(=O)NCc1ccco1)C(=O)NC1CCCCC1 | 11.61%
4 | CCCCCC(=O)N1CCCCC1 | -9.77%
5 | Cn1c(=O)c2nc(CCCc3ccc([N+](=O)[O-])cc3)[nH]c2n(C)c1=O | -13.97%
6 | CCOC(=O)c1nn(C)c2[nH]c(=O)n(C)c(=O)c12 | 11.46%
7 | Cn1cnc([N+](=O)[O-])c1Sc1nnc(-c2cccnc2)n1C | 15.57%
8 | CCOP(=O)(OCC)/C(C#N)=C/c1ccc([N+](=O)[O-])cc1 | 12.51%
9 | O=[N+]([O-])c1ccccc1/C=C/C=N/N=C/c1ccccc1O | -15.14%
10 | O=C(CN1CCOCC1)N1CCOCC1 | -15.04%
11 | CSc1nsc(NN)n1 | -22.35%
12 | CNc1ncnc2c1cnn2C1CCCCO1 (centres undefined) | -13.53%
13 | CC(C)(C)n1nc(C2CC2)cc1NC(=O)Nc1ccccc1 | -11.36%
14 | Cc1ccc(S(=O)(=O)NNC(=O)C23CCC(CC2)C3)cc1 | 6.35%
15 | CCCN(CCC)CC(=O)N1CC(=O)Nc2ccccc21 | -3.41%
16 | Nc1ccc(S(=O)(=O)NCC2CCCCO2)cc1 (centres undefined) | 6.11%
17 | Cc1nn(-c2ccccc2)c2c1C(c1ccc([N+](=O)[O-])cc1)C(C#N)=C(N)O2 (centres undefined) | 2.7%
18 | Nc1nnc(-c2cccnc2)s1 | -10.83%
19 | CCOC(=O)c1ccc(NC(=O)Oc2cc(C)c(Cl)cc2C(C)C)cc1 | 9.47%
20 | CC(=O)Nc1c(C)cc(OCC(=O)O)cc1C | -5.79%

Row | Compound | Inhibition
21 | COc1cc(CC(=O)C(=O)O)oc(=O)c1 | 6.41%
22 | Cc1cccc2c1c1ccc3c(c1n2C)C(=O)C=CC3=O | -13.4%
23 | CC(=O)CC(=O)Nc1ccc2ccccc2c1 | 10.6%
24 | CC(=O)OCc1cc(-c2nc3ccccc3nc2O)nn1-c1ccc(Cl)cc1 | 12.91%
25 | C=CCOc1c(CCC)cc(CCC)cc1C(N)=O | 14.83%
26 | C=CCOCCN(CC)CC | -4.48%
27 | CCOC(=O)C(Cc1ccc(O)cc1)Nc1nc2ccccc2o1 (centres undefined) | -2.1%
28 | Cc1cc(=O)[nH]c(N)n1 | -6.26%
29 | Cc1ccc(NC(=O)N2CCN(C)CC2)cc1NC(=O)N1CCN(C)CC1 | 1.03%
30 | Sc1nccn1-c1c(Cl)cccc1Cl | 12.03%
31 | CC1=NC(C)(C)CC2CCC(O)C12 (centres undefined) | -5.87%
32 | CC(C)Oc1ccc(C(=O)O)cc1 | -8.45%
33 | COc1cccc(/C=C/c2nccc3ccccc23)c1OC | 1.37%
34 | O=C(O)c1cc2cc(OCc3ccccc3)ccc2[nH]1 | 10.19%
35 | O=C(Nc1cccc([N+](=O)[O-])c1)c1cc2ccccc2cc1O | -9.44%
36 | O=C(O)C1C2OC3C(OC(=O)C31)C2Br (centres undefined) | 9.29%
37 | Cc1n[nH]c2nc(N)nn2c1=O | -0.91%
38 | CC1=CC(=O)CC(C)(C)C1(O)/C=C/C(C)=C/C(=O)O (centres undefined) | -14.23%
39 | Cn1c2c(c(=O)n(C)c1=O)NC1(N2)C(=O)Nc2ccccc21 (centres undefined) | -15.14%
